# In PubChem BioAssay (Tox21):
# Values joined by “and” are separate entries in the source; they are usually repeats but may differ in a detail not shown here. Equal entries are not always repeated. Records with an inconclusive call do not appear. A call without a number means that no potency is given here. More than one record can exist for a structure, and the calls need not agree. Active and inactive are the calls of the source. The call rests on the fitted dose curve; in most records, active means well fitted curve in the direction sought with a large enough effect in the repeat runs; inconclusive means weak or mixed curves; inactive means no such curve, though single readings can be large; an effect the other way counts as inactive or inconclusive. Positions of bridges follow the written chain, without caps; N, C: chain ends. Non-standard residues stand in square brackets, D forms with d. Residues, ends and D or L forms follow the SMILES beside them. *: point of attachment. X1 = CC[C@@H](C)[C@@H](N)C1=N[C@H](C(=O)*)CS1; d(aIle) = CC[C@H](C)[C@@H](N)C(=O)O; dOrn = NCCC[C@@H](N)C(=O)O
# Key:
# [1] = target: Nuclear receptor subfamily 1 group I member 2 (Rattus norvegicus) (UniProt Q9R1A7); assay: Rat pregnane X receptor (rPXR) activation by small molecules, qHTS assay (AID 1346983); settings: rPXR luciferase reporter cells, One-Glo luminescence, 24 h; max activation: stronger effect = higher value; further: nearly all actives have a fitted effect of over 20% in size
# Chain of Nuclear receptor subfamily 1 group I member 2 (Rattus norvegicus) (Q9R1A7 whole entry, looked up): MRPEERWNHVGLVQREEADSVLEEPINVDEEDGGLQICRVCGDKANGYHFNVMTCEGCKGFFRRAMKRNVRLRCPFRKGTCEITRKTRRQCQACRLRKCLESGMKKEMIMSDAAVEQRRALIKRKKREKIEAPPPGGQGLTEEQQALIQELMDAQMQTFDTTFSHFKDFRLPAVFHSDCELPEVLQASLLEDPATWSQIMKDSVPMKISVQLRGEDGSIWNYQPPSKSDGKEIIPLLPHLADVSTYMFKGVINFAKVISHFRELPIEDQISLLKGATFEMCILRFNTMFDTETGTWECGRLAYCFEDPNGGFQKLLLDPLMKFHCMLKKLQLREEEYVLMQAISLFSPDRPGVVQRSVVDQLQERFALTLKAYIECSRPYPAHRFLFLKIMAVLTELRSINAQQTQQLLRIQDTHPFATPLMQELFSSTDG
# Procedure, shortened: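 Luminescent readout (One-Glo luciferase, 30 min room temperature) followed 24 hr compound treatment at 37 C of rPXR cells plated 2,000 per well and preincubated 5hr; qHTS format with compounds delivered in DMSO.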
# [2] = target: Nuclear receptor subfamily 1 group I member 2 (Homo sapiens) (UniProt O75469); assay: CYP3A4 induction through human pregnane X receptor (PXR) by small molecules, qHTS assay (AID 1346984); further: nearly all actives have a fitted effect of over 40% in size
# Procedure, shortened: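 DPX-2 HepG2 cells carrying a PXR response element and CYP3A4-promoter luciferase construct, treated with compounds 24 hr at 37C. Then P450-Glo CYP3A4 Luciferin-IPA substrate (3uM final) for 3 hr at 37C, One-Glo added, luminescence read.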
# [3] = target: Nuclear receptor subfamily 1 group I member 2 (Homo sapiens) (UniProt O75469); assay: Human pregnane X receptor (PXR) activation by small molecules, qHTS assay (AID 1346985); further: nearly all actives have a fitted effect of over 40% in size
# Procedure, shortened: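 DPX-2 cells (HepG2 co-transfected with a PXR response element and a CYP3A4-promoter luciferase construct) were seeded at 2,000 per well, rested 5 hr at 37C, then exposed to DMSO-dissolved compounds for 24 hr. Activation was read as luciferase luminescence.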
# Potency means the concentration at half of the fitted maximal effect.
Structure (SMILES),max activation [1],Potency [2],Potency [3],Potency [1]
OCCCNc1ccccc1,-0.22% (inactive),inactive,inactive,–
CC(=O)OCC(=O)[C@@]1(O)CC[C@H]2[C@@H]3C[C@H](C)C4=CC(=O)C=C[C@]4(C)[C@H]3[C@@H](O)C[C@@]21C,–,inactive,inactive,7.94 µM (active)
FC(F)(F)COCC(F)(F)F,-3.1% (inactive),inactive,inactive,–
CCCCCCCCCCCCCCCC(=O)OC[C@H](COP(=O)([O-])OCC[N+](C)(C)C)OC(=O)CCCCCCCCCCCCCCC,0.686% (inactive),inactive,inactive,–
C[C@@H]1O[C@@H]1P(=O)(O)O,-1.9% (inactive),inactive,inactive,–
Cc1cc(-c2ccc(N=Nc3ccc4c(S(=O)(=O)O)cc(S(=O)(=O)O)c(N)c4c3O)c(C)c2)ccc1N=Nc1ccc2c(S(=O)(=O)O)cc(S(=O)(=O)O)c(N)c2c1O,-5.28% (inactive),inactive,inactive,–
NC(=O)[C@@H]1CCCN1C(=O)[C@H](Cc1cnc[nH]1)NC(=O)[C@@H]1CCC(=O)N1,-0.96% (inactive),inactive,inactive,–
Cc1onc(-c2c(F)cccc2Cl)c1C(=O)N[C@@H]1C(=O)N2[C@@H]1SC(C)(C)[C@@H]2C(=O)O,-1.83% (inactive) and -3.33% (inactive),inactive,inactive and 25.1 µM (active),–
NS(=O)(=O)c1cc(Cl)c(Cl)c(S(N)(=O)=O)c1,-2.98% (inactive),inactive,inactive,–
CCc1cn([C@H]2C[C@H](O)[C@@H](CO)O2)c(=O)[nH]c1=O,1.52% (inactive),inactive,inactive,–
CN(C)CCC(O)(c1ccccc1)c1ccccc1Cl (stereo not given),2.06% (inactive),12.6 µM (active),15.8 µM (active),–
C=C1[C@@H]2CC[C@@H](C2)C1(C)C,-3.65% (inactive),inactive,inactive,–
C=CC[N@@+]12CC[C@@]34c5ccccc5N5/C=C6/[C@H]7C[C@H]8[C@@]9(CC[N@@+]8(CC=C)C/C7=C/CO)c7ccccc7N(/C=C(/[C@@H](C[C@@H]31)/C(=C\CO)C2)[C@H]54)[C@@H]69,3.06% (inactive),inactive,inactive,–
CC[C@@]1([C@@H]2O[C@@H]([C@H]3O[C@@](O)(CO)[C@H](C)C[C@@H]3C)C[C@@H]2C)CC[C@H]([C@]2(C)CC[C@]3(C[C@H](O)[C@@H](C)[C@@H]([C@@H](C)[C@@H](OC)[C@H](C)C(=O)O)O3)O2)O1 (stereo in doubt),-15.4% (inactive),inactive,inactive,–
CCCCCCCCCCCCCC(=O)OCC(COP(=O)([O-])OCC[N+](C)(C)C)OC(=O)CCCCCCCCCCCCC (stereo not given),-1.21% (inactive),inactive,inactive,–
C[S+](CC[C@H](N)C(=O)O)C[C@H]1O[C@@H](n2cnc3c(N)ncnc32)[C@H](O)[C@@H]1O (stereo not given in full),-2.9% (inactive) and 0.617% (inactive),inactive,inactive,–
CNC(=O)OCc1cccc(COC(=O)NC)n1,8.37% (inactive),inactive,inactive,–
C/C(=C\C(=O)OCCCCCCCCC(=O)O)C[C@@H]1OC[C@H](C[C@@H]2O[C@H]2[C@@H](C)[C@H](C)O)[C@@H](O)[C@H]1O,-5.5% (inactive),inactive,inactive,–
CCC1OC(=O)C[C@@H](O)[C@H](C)[C@@H](O[C@@H]2O[C@H](C)C[C@H](N(C)C)[C@H]2O)[C@@H](CC=O)C[C@@H](C)C(=O)/C=C/[C@]2(C)OC2C1C (stereo not given in full),-4.15% (inactive),inactive,inactive,–
NC(N)=NCc1cccc(I)c1,-16.9% (inactive),inactive,inactive,–

Structure (SMILES),max activation [1],Potency [2],Potency [3],Potency [1]
CC[N+](CC)(CC)CCC(O)(c1ccccc1)C1CCCCC1 (stereo not given),-2.27% (inactive),inactive,inactive,–
Cc1cc(CC(C)CC(C)(C)C)n(O)c(=O)c1 (stereo not given) (tested in a mixture with another compound),-3.3% (inactive),inactive,25.1 µM (active),–
Nc1nc(NC2CC2)c2ncn([C@@H]3C=C[C@@H](CO)C3)c2n1,–,inactive,7.08 µM (active),5.01 µM (active)
NC(=O)CC[C@@H]1NC(=O)[C@H](Cc2ccccc2)NC(=O)[C@H](Cc2ccc(O)cc2)NC(=O)[C@@H](N)CSSC[C@@H](C(=O)N2CCC[C@H]2C(=O)N[C@@H](CCCN=C(N)N)C(=O)NCC(N)=O)NC(=O)[C@H](CC(N)=O)NC1=O,-0.0397% (inactive),inactive,inactive,–
CC(C)=CCC/C(C)=C/CC/C(C)=C/CC/C=C(\C)CC/C=C(\C)CCC=C(C)C,-2.04% (inactive),inactive,inactive,–
CC1CCCCN1CCCOC(=O)c1ccccc1 (stereo not given),-7.12% (inactive),inactive,inactive,–
C=CC1=C(C(=O)O)N2C(=O)[C@@H](NC(=O)/C(=N/OCC(=O)O)c3csc(N)n3)[C@H]2SC1 (stereo in doubt),-1.86% (inactive),inactive,inactive,–
CC(=O)OCC1=C(C(=O)O)N2C(=O)[C@@H](NC(=O)Cc3ccccc3)[C@H]2SC1,-4.93% (inactive),inactive,inactive,–
N[C@H](C(=O)O)[C@@H]1CC(Cl)=NO1,-12.5% (inactive),inactive,inactive,–
CN1C(=O)C[C@@H](C(=O)N[C@@H](Cc2cnc[nH]2)C(=O)N2CCC[C@H]2C(N)=O)NC1=O,-0.675% (inactive),inactive,inactive,–
O=c1[nH]c(=O)n([C@H]2C[C@H](O)[C@@H](CO)O2)cc1/C=C/Br,-6.99% (inactive),inactive,inactive,–
NCCO/C=C/[C@H](N)C(=O)O,-1.97% (inactive),inactive,inactive,–
O=C1[O][Bi][O]c2ccccc21,-4.48% (inactive),inactive,inactive,–
Cc1ccc(C(C)(C)c2ccc(C)cc2)cc1,-4.5% (inactive),inactive,inactive,–
C=C(Nc1ccc(OCC)cc1)Nc1ccc(OCC)cc1,-1.1% (inactive) and 0.608% (inactive),inactive,inactive,–
CC[C@@H](C(=O)[C@@H](C)[C@@H](O)[C@H](C)CCc1ccc(C)c(O)c1C(=O)O)[C@H]1O[C@](CC)([C@H]2CC[C@](O)(CC)[C@H](C)O2)C[C@@H]1C,-6.82% (inactive),inactive,8.91 µM (active),–
C=CCN1C(=O)C(CC(C)C)NC1=S (stereo not given),12.3% (inactive),inactive,inactive,–
CCC(O)c1ccccc1 (stereo not given),-2.74% (inactive),inactive,inactive,–
CC(C)CCC[C@@H](C)[C@H]1CC[C@H]2[C@@H]3CC[C@@H]4C[C@H](O)CC[C@]4(C)[C@H]3CC[C@]12C,-7.28% (inactive),inactive,inactive,–
CCOc1ccc(S(=O)(=O)O)c2cccnc12,-0.221% (inactive),inactive,inactive,–

Structure (SMILES),max activation [1],Potency [2],Potency [3],Potency [1]
Nc1nc(/C(=C/CC(=O)O)C(=O)N[C@@H]2C(=O)N3C(C(=O)O)=CCS[C@H]23)cs1,-1.46% (inactive),inactive,inactive,–
N=C(N)n1cccn1,-4.29% (inactive),inactive,inactive,–
O=C(O)CCCC/C=C(\c1ccccc1)c1cccnc1,-2.2% (inactive),inactive,inactive,–
NCC[C@H](O)C(=O)N[C@@H]1C[C@H](N)[C@@H](O[C@H]2O[C@H](CN)CC[C@H]2N)[C@H](O)[C@H]1O[C@H]1O[C@H](CO)[C@@H](O)[C@H](N)[C@H]1O,-1.85% (inactive),inactive,inactive,–
OCC1(CO)COC(C(Cl)(Cl)Cl)OC1,-2.81% (inactive),inactive,inactive,–
CN(Cc1ccccc1)Cc1ccccc1,-2.9% (inactive),inactive,inactive,–
CCCOC(=O)c1ccccc1O,-4.53% (inactive),inactive,inactive,–
Cc1cc(N)c2ccccc2[n+]1CCCCCCCCCC[n+]1c(C)cc(N)c2ccccc21,-11.7% (inactive),inactive,inactive,–
CC/C=C\C/C=C\C/C=C\C/C=C\C/C=C\C/C=C\CCC(=O)O,-7.03% (inactive),inactive,inactive,–
CCC(=O)OC(OP(=O)(CCCCc1ccccc1)CC(=O)N1C[C@H](C2CCCCC2)C[C@H]1C(=O)O)C(C)C (stereo not given in full),-3.49% (inactive),inactive,inactive,–
COc1ccc([C@@H]2CC(=O)c3c(O)cc(O[C@@H]4O[C@H](CO[C@@H]5O[C@@H](C)[C@H](O)[C@@H](O)[C@H]5O)[C@@H](O)[C@H](O)[C@H]4O)cc3O2)cc1O,-3.19% (inactive),inactive,inactive,–
CC(C)CCC[C@@H](C)[C@H]1CC[C@H]2[C@@H]3CC=C4C[C@@H](O)CC[C@]4(C)[C@H]3CC[C@]12C,-2.66% (inactive),inactive,inactive,–
Cc1cc(C(=O)NCCc2ccc(S(=O)(=O)NC(=O)NN3CCCCCC3)cc2)no1,-0.977% (inactive),inactive,inactive,–
OCl,0.862% (inactive),inactive,inactive,–
O=C(CCCN1CCN2CCCC2C1)c1ccc(F)cc1 (stereo not given),1.23% (inactive),inactive,inactive,–
C[C@H](NCCc1ccc(O)cc1)[C@H](O)c1ccc(O)cc1,-4.49% (inactive),inactive,inactive,–
C[S+](C)CCC(N)C(=O)O (stereo not given),-3.19% (inactive),inactive,inactive,–
CSCCC(N)C(=O)O (stereo not given),-0.631% (inactive),inactive,inactive,–
O=S(=O)(O)CC(S)CS (stereo not given),-6.49% (inactive),inactive,inactive,–
CC[C@@H](C)[C@@H](N)C1=N[C@H](C(=O)N[C@@H](CC(C)C)C(=O)N[C@@H](CCC(=O)O)C(=O)N[C@@H](C(=O)N[C@@H]2CCCCNC(=O)[C@@H](CC(N)=O)NC(=O)[C@@H](CC(=O)O)NC(=O)[C@@H](Cc3cnc[nH]3)NC(=O)[C@@H](Cc3ccccc3)NC(=O)[C@@H]([C@H](C)CC)NC(=O)[C@@H](CCCN)NC2=O)[C@@H](C)CC)CS1 (X1-LE[d(aIle)][dK][dOrn][dI][dF][dH][dD][dN]; lactam 4-C),-0.877% (inactive),inactive,inactive,–
